From PubChem BioAssay (NCATS)
Where “and” joins values, the source holds several entries; their conditions need not be identical. Identical values can stand only once. Inconclusive results are not listed. Calls of active or inactive are those of the source. The call rests on the fitted dose curve; in most records, active means well fitted curve in the direction sought with a large enough effect; inconclusive means small, poorly fitted or top-dose-only effect, or another doubt; inactive means no such curve, though single readings can be large; an effect the other way counts as inactive or inconclusive.

What was measured:
MKL-2 = experiment: qHTS assay to identify novel small-molecules to repurpose for Merkel cell carcinoma treatment (AID 1296009); settings: MCC and control cell lines, CellTiter-Glo viability, 72 h; series mostly up to 46 µM; further: nearly all actives have a fitted effect of over 60% in size
Procedure, shortened: (§1)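 Cells exposed to NPC (8-point) and MIPE (11-point) compound dilutions for 72 hr at 37 degree celsius; viability read by CellTiter-Glo luminescence, normalized to no-cell and DMSO in-plate controls.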

NIH3T3 = experiment: as above; settings: MCC and control cell lines, CellTiter-Glo viability, 72 h; at 44.8 µM (top of the series) unless noted
Procedure, shortened: as §1

UISO = experiment: as above; settings: MCC and control cell lines, CellTiter-Glo viability, 72 h; series mostly up to 46 µM
Procedure, shortened: as §1

WaGa = experiment: as above; settings: MCC and control cell lines, CellTiter-Glo viability, 72 h; series mostly up to 46 µM
Procedure, shortened: as §1

C33A = experiment: Primary qHTS to identify gynecologic anti-cancer compounds using libraries of approved drugs and bioactive compounds (AID 1345084); settings: Gynecologic cancer cell panel viability, ATPlite luminescence, 48 h; series mostly up to 57.5 µM; further: nearly all actives have a fitted effect of over 55% in size
Procedure, shortened: (§2)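 Measured: luminescence after ATPlite addition (15 min, RT). Exposure: 48 h, 37 C, 5% CO2.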

CAOV3 = experiment: as above; settings: Gynecologic cancer cell panel viability, ATPlite luminescence, 48 h; series mostly up to 57.5 µM
Procedure, shortened: as §2

CASKI = experiment: as above; settings: Gynecologic cancer cell panel viability, ATPlite luminescence, 48 h; series mostly up to 57.5 µM
Procedure, shortened: as §2

Es-2 = experiment: as above; settings: Gynecologic cancer cell panel viability, ATPlite luminescence, 48 h; series mostly up to 57.5 µM
Procedure, shortened: as §2

HeLa = experiment: as above; settings: Gynecologic cancer cell panel viability, ATPlite luminescence, 48 h; series mostly up to 57.5 µM
Procedure, shortened: as §2

Hek293T = experiment: as above; settings: Gynecologic cancer cell panel viability, ATPlite luminescence, 48 h, control line for the selectivity index; series mostly up to 57.5 µM
Procedure, shortened: as §2

JEG-3 = experiment: as above; settings: Gynecologic cancer cell panel viability, ATPlite luminescence, 48 h; series mostly up to 57.5 µM
Procedure, shortened: as §2

OV90 = experiment: as above; settings: Gynecologic cancer cell panel viability, ATPlite luminescence, 48 h; series mostly up to 57.5 µM
Procedure, shortened: as §2

PA-1 = experiment: as above; settings: Gynecologic cancer cell panel viability, ATPlite luminescence, 48 h; series mostly up to 57.5 µM
Procedure, shortened: as §2

SKOV3 = experiment: as above; settings: Gynecologic cancer cell panel viability, ATPlite luminescence, 48 h; series mostly up to 57.5 µM
Procedure, shortened: as §2

Tov-21-G = experiment: as above; settings: Gynecologic cancer cell panel viability, ATPlite luminescence, 48 h; series mostly up to 57.5 µM
Procedure, shortened: as §2

Tov112D = experiment: as above; settings: Gynecologic cancer cell panel viability, ATPlite luminescence, 48 h; series mostly up to 57.5 µM
Procedure, shortened: as §2

[1] = Drug repurposing screens with cells derived from glioblastoma tumor samples (AID 1345199); settings: GBM patient neurospheres viability, ATP luminescence, 48 h; further: nearly all actives have a fitted effect of over 40% in size
Procedure, shortened: (§3)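 Four patient lines of CD133+ GBM neurospheres were screened at several concentrations; hits were retested in those lines plus three slower-growing GBM lines, using 48-hour treatment and ATP-based viability.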

astro = experiment: as above; settings: viability, ATP luminescence, 48 h; series mostly up to 45.9 µM
Procedure, shortened: as §3

[2] = at 45.9 µM (top of the series), tumour line B
[3] = at 45.9 µM (top of the series), tumour line D
[4] = at 46 µM (top of the series), tumour line A
On the % scale 0 is the no-effect control and ±100 the full control effect.

O=c1oc2ccccc2c(O)c1Cc1c(O)c2ccccc2oc1=O
inactive: Potency (MKL-2) | outcome (NIH3T3) | Potency (UISO) | Potency (WaGa) | Potency (C33A) | outcome (CAOV3) | outcome (CASKI) | Potency (Es-2) | Potency (HeLa) | outcome (Hek293T) | outcome (JEG-3) | Potency (OV90) | Potency (PA-1) | outcome (SKOV3) | Potency (Tov-21-G) | Potency (Tov112D) | activity, negative = cell killing ([1]; at 21.2 µM (top of the series), tumour line B) -21.7% | activity, negative = cell killing ([1]; at 21.2 µM (top of the series), tumour line D) -20.9% | activity, negative = cell killing ([1]; at 21.3 µM (top of the series), tumour line A) -20.4%

Clc1ccccc1N1CCNCC1
inactive: Potency (MKL-2) | outcome (NIH3T3) | Potency (UISO) | Potency (WaGa) | Potency (C33A) | outcome (CASKI) | Potency (Es-2) | Potency (HeLa) | outcome (Hek293T) | outcome (JEG-3) | Potency (OV90) | Potency (PA-1) | outcome (SKOV3) | Potency (Tov-21-G) | Potency (Tov112D)

CC(Cc1ccccc1)N(C)Cc1ccco1 (stereo not given)
inactive: Potency (MKL-2) | Potency (UISO) | Potency (WaGa) | Potency (C33A) | outcome (CAOV3) | outcome (CASKI) | Potency (Es-2) | Potency (HeLa) | outcome (Hek293T) | outcome (JEG-3) | Potency (OV90) | Potency (PA-1) | outcome (SKOV3) | Potency (Tov-21-G) | Potency (Tov112D)

CN1C(=O)NC(=O)C(C)(C2=CCCCC2)C1=O (stereo not given)
inactive: Potency (MKL-2) | outcome (NIH3T3) | Potency (UISO) | Potency (WaGa) | Potency (C33A) | outcome (CASKI) | Potency (Es-2) | Potency (HeLa) | outcome (Hek293T) | outcome (JEG-3) | Potency (OV90) | Potency (PA-1) | outcome (SKOV3) | Potency (Tov-21-G) | Potency (Tov112D) | activity, negative = cell killing [1, 2] 16.4% and -21.6% | activity, negative = cell killing [1, 3] 3.59% and 4.39% | activity, negative = cell killing [1, 4] 3.99%

Clc1cccc(SC2CCNCC2)n1
inactive: Potency (MKL-2) | Potency (UISO) | Potency (WaGa) | Potency (C33A) | outcome (CAOV3) | outcome (CASKI) | Potency (Es-2) | Potency (HeLa) | outcome (Hek293T) | outcome (JEG-3) | Potency (OV90) | Potency (PA-1) | outcome (SKOV3) | Potency (Tov-21-G) | Potency (Tov112D)

CC(C)N(CCC(C(N)=O)(c1ccccc1)c1ccccn1)C(C)C (stereo not given)
inactive: Potency (MKL-2) | Potency (UISO) | Potency (WaGa) | Potency (C33A) | outcome (CAOV3) | outcome (CASKI) | Potency (Es-2) | Potency (HeLa) | outcome (Hek293T) | outcome (JEG-3) | Potency (OV90) | Potency (PA-1) | outcome (SKOV3) | Potency (Tov-21-G) | Potency (Tov112D) | activity, negative = cell killing [1, 2] -20.9% | activity, negative = cell killing [1, 3] 4.58%

CC(NC(C)(C)C)C(=O)c1cccc(Cl)c1 (stereo not given)
inactive: Potency (MKL-2) | outcome (NIH3T3) | Potency (UISO) | Potency (WaGa) | Potency (C33A) | outcome (CASKI) | Potency (Es-2) | Potency (HeLa) | outcome (Hek293T) | outcome (JEG-3) | Potency (OV90) | Potency (PA-1) | outcome (SKOV3) | Potency (Tov-21-G) | Potency (Tov112D) | activity, negative = cell killing [1, 2] -9.74% | activity, negative = cell killing [1, 3] 3.9%

CC[N+]1(CC)CCC(OC(=O)C(O)(c2ccccc2)c2ccccc2)C1 (stereo not given)
inactive: Potency (MKL-2) | Potency (UISO) | Potency (WaGa) | Potency (C33A) | outcome (CAOV3) | outcome (CASKI) | Potency (Es-2) | Potency (HeLa) | outcome (Hek293T) | outcome (JEG-3) | Potency (OV90) | Potency (PA-1) | outcome (SKOV3) | Potency (Tov-21-G) | Potency (Tov112D)

O=C(O)c1ccc(=O)[nH]c1
inactive: Potency (MKL-2) | outcome (NIH3T3) | Potency (UISO) | Potency (WaGa) | Potency (C33A) | outcome (CAOV3) | outcome (CASKI) | Potency (Es-2) | Potency (HeLa) | outcome (Hek293T) | Potency (OV90) | Potency (PA-1) | Potency (Tov-21-G) | Potency (Tov112D)

C=C(C)[C@H]1CN[C@H](C(=O)O)[C@H]1CC(=O)O
inactive: Potency (MKL-2) | outcome (NIH3T3) | Potency (UISO) | Potency (WaGa) | Potency (C33A) | outcome (CAOV3) | outcome (CASKI) | Potency (Es-2) | Potency (HeLa) | outcome (Hek293T) | outcome (JEG-3) | Potency (OV90) | Potency (PA-1) | outcome (SKOV3) | Potency (Tov-21-G) | Potency (Tov112D) | activity, negative = cell killing [1, 2] -14.8% | activity, negative = cell killing [1, 3] -15.4%

CCCOC(=O)c1cncn1C(C)c1ccccc1 (stereo not given)
inactive: Potency (MKL-2) | Potency (UISO) | Potency (WaGa) | Potency (C33A) | outcome (CAOV3) | outcome (CASKI) | Potency (Es-2) | Potency (HeLa) | outcome (Hek293T) | outcome (JEG-3) | Potency (OV90) | Potency (PA-1) | outcome (SKOV3) | Potency (Tov-21-G) | Potency (Tov112D)

CCC1(c2ccccc2)C(=O)N(COC)C(=O)N(COC)C1=O
inactive: Potency (MKL-2) | outcome (NIH3T3) | Potency (UISO) | Potency (WaGa) | Potency (C33A) | outcome (CASKI) | Potency (Es-2) | Potency (HeLa) | outcome (Hek293T) | outcome (JEG-3) | Potency (OV90) | Potency (PA-1) | outcome (SKOV3) | Potency (Tov-21-G) | Potency (Tov112D) | activity, negative = cell killing [1, 2] -7.62% | activity, negative = cell killing [1, 3] 2.45% | activity, negative = cell killing [1, 4] -19.3%

COc1ccc2c3c1O[C@H]1[C@H](O)CC[C@H]4[C@@H](C2)N(C)CC[C@@]341
inactive: Potency (MKL-2) | outcome (NIH3T3) inactive [at 92 µM] | Potency (UISO) | Potency (WaGa) | Potency (C33A) | outcome (CAOV3) | outcome (CASKI) | Potency (Es-2) | Potency (HeLa) | outcome (Hek293T) | outcome (JEG-3) | Potency (OV90) | Potency (PA-1) | outcome (SKOV3) | Potency (Tov-21-G) | Potency (Tov112D) | activity, negative = cell killing ([1]; at 91.6 µM (top of the series), tumour line B) -15.1% | activity, negative = cell killing ([1]; at 91.6 µM (top of the series), tumour line D) -10.3% | Potency (astro)

C=CCC1(C(C)CC)C(=O)NC(=O)NC1=O (stereo not given)
inactive: Potency (MKL-2) | outcome (NIH3T3) | Potency (UISO) | Potency (WaGa) | Potency (C33A) | outcome (CAOV3) | outcome (CASKI) | Potency (Es-2) | Potency (HeLa) | outcome (Hek293T) | outcome (JEG-3) | Potency (OV90) | Potency (PA-1) | outcome (SKOV3) | Potency (Tov-21-G) | Potency (Tov112D)

c1ccc2c(c1)sc1ccccc12
inactive: Potency (MKL-2) | outcome (NIH3T3) | Potency (UISO) | Potency (WaGa) | Potency (C33A) | outcome (CAOV3) | outcome (CASKI) | Potency (Es-2) | Potency (HeLa) | outcome (Hek293T) | outcome (JEG-3) | Potency (OV90) | Potency (PA-1) | outcome (SKOV3) | Potency (Tov-21-G) | Potency (Tov112D) | activity, negative = cell killing [1, 2] -12.7% | activity, negative = cell killing [1, 3] -8% | activity, negative = cell killing [1, 4] -9.49%
